In PubChem BioAssay (NCATS):
Records with an inconclusive call do not appear. Active and inactive are the calls of the source. Calls come from the whole dose curve; as a rule, active = well fitted inhibition curve with a large enough effect; inconclusive = small, poorly fitted or top-dose-only effect; inactive = flat fitted curve, though single readings scatter.

Legend:
Experiment in all cases: qHTS profiling for inhibitors of Plasmodium falciparum proliferation (AID 504749); note: nearly all actives have a fitted effect of over 60% in size
Conditions in all cases: P. falciparum in erythrocytes, SYBR Green DNA, 72 h; series mostly up to 28.7 µM
CP260 = test system: CP260
How it was run: (§1)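 Each compound contacts P. falciparum-infected red blood cells for 72 h at 37 C; lysis buffer (Tris, EDTA, saponin, Triton X, SYBR Green I) is added and fluorescence measured next morning; values normalized to controls.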

CP262 = test system: CP262
How it was run: as §1

CP265 = test system: CP265
How it was run: as §1

CP266 = test system: CP266
How it was run: as §1

CP268 = test system: CP268
How it was run: as §1

CP269 = test system: CP269
How it was run: as §1

CP286 = test system: CP286
How it was run: as §1

CP291 = test system: CP291
How it was run: as §1

CP297 = test system: CP297
How it was run: as §1

CP305 = test system: CP305
How it was run: as §1

Measured: Potency

CCN(CC)CCOC(=O)C(c1ccccc1)c1ccccc1
inactive: all assays above

CC(=O)NS(=O)(=O)c1ccc(N)cc1
inactive: all assays above

CCS(=O)(=O)CCn1c([N+](=O)[O-])cnc1C
inactive: all assays above

Cc1cc(NC(=O)C2=C(O)c3ccccc3S(=O)(=O)N2C)no1
inactive: all assays above

c1ccc2[nH]ccc2c1
inactive: all assays above

O=C(O)c1ccc(OCCCOc2ccc(C(=O)O)cc2)cc1
inactive: all assays above

COC(=O)c1ccc(O)cc1
not listed: CP266
inactive: all other assays above

O=C(CN1CCNCC1)NC1CCCCC1
inactive: all assays above

O=c1[nH]cnc2nc[nH]c12
inactive: all assays above

NS(=O)(=O)c1ccc(NC(=O)CCC(=O)O)cc1
not listed: CP291
inactive: all other assays above

CCCCC1(COC(=O)CCC(=O)O)C(=O)N(c2ccccc2)N(c2ccccc2)C1=O
inactive: all assays above

CCCCCCCCCCC(CO)CCCCCCCC (stereo not drawn)
not listed: CP269 | CP305
inactive: all other assays above

C[C@@H]1O[C@@H](OC[C@H]2O[C@@H](Oc3c(-c4ccc(O)c(O)c4)oc4cc(O)cc(O)c4c3=O)[C@H](O)[C@@H](O)[C@@H]2O)[C@H](O)[C@H](O)[C@H]1O
not listed: CP266
inactive: all other assays above

CC(C)c1cc2c(cc1S(=O)(=O)O)[C@@]1(C)CCC[C@@](C)(C(=O)O)[C@@H]1CC2
not listed: CP269
inactive: all other assays above

CCc1cccc(CC)c1NC(=O)CN(CC(=O)O)CC(=O)O
inactive: all assays above

Cn1c([N+](=O)[O-])cnc1COC(N)=O
not listed: CP268
inactive: all other assays above

COc1ccc(C(=O)NCc2ccc(OCCN(C)C)cc2)cc1OC
not listed: CP291
inactive: all other assays above

CC(=O)Nc1ccc(C(=O)O)cc1
inactive: all assays above

Cc1c(NC(C)C)c(=O)n(-c2ccccc2)n1C
not listed: CP266
inactive: all other assays above

O=C1C(c2[nH]c3ccccc3c2O)=Nc2ccccc21
not listed: CP268 | CP291 | CP297
inactive: all other assays above
